Reference: PubChem BioAssay AID1159580 (chemical genetic matrix, 2015)
Among all 5,500 compounds or so, about 2,000 (36%) were called active. Inconclusive results (about 18%) are left out. Rule as the data show it: active = normalized growth mostly below about 0.91 (no sharp cut-off); inconclusive = no clear call, values can overlap the other calls; inactive = mostly above about 0.92. Some of the results follow.

Assay: chemical genetic growth profiling, strain panel (AID 1159580);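 also: tested at 20 µM; growth read once vehicle control cultures reached saturation at 30 °C; 1 = growth at the plate median or of vehicle wells; lower values mean less growth of the strain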
Conditions: S. cerevisiae deletion strains, growth OD
[1] = locus YAL013W, strain DEP1, active compounds read low
[2] = locus YBR229C, strain ROT2, active compounds read low
[3] = locus YCL061C, strain MRC1, active compounds read low
[4] = locus YDL101C, strain DUN1, active compounds read low
[5] = locus YDR150W, strain NUM1, active compounds read low
[6] = locus YEL061C, strain CIN8, active compounds read low
[7] = locus YGR078C, strain PAC10, active compounds read low
[8] = locus YHR030C, strain SLT2, active compounds read low
[9] = locus YHR087W, strain rtc3, active compounds read low
[10] = locus YJR043C, strain POL32, active compounds read low
[11] = locus YJR075W, strain HOC1, active compounds read low
[12] = locus YLR039C, strain RIC1, active compounds read low
[13] = locus YLR058C, strain SHM2 (second series), active compounds read low
[14] = locus YLR085C, strain ARP6, active compounds read low
[15] = locus YLR262C, strain YPT6, active compounds read low
[16] = locus YML094W, strain GIM5, active compounds read low
[17] = locus YMR219W, strain ESC1, active compounds read low
[18] = locus YMR263W, strain SAP30, active compounds read low
[19] = locus YNL153C, strain GIM3, active compounds read low
[20] = locus YNL298W, strain CLA4 (second series), active compounds read low
[21] = locus YNL322C, strain KRE1, active compounds read low
[22] = locus YNR030W, strain Alg12, active compounds read low
[23] = locus YPL055C, strain LGE1, active compounds read low
[24] = locus YPL241C, strain CIN2, active compounds read low
[25] = locus YPR135W, strain CTF4, active compounds read low

Measured: normalized growth

CCOC(=O)C(c1ccccc1)C(Nc1ccc(Cl)c(Cl)c1)c1ccccn1 (stereo not given)
inactive: [1] 1.01 | [2] 1.01 | [3] 1.02 | [4] 1.03 | [5] 1.02 | [6] 0.996 | [7] 1.01 | [8] 1.11 | [9] 0.986 | [10] 1.03 | [11] 1.03 | locus YKL190W, strain CNB1, active compounds read low 1.01 | [13] 1.01 | [14] 1.02 | [15] 1.15 | [16] 1.01 | [17] 1 | [18] 0.985 | locus YNL128W, strain TEP1, active compounds read low 1.03 | [19] 1.01 | [20] 1.01 | [21] 1.01 | [22] 1.01 | [23] 0.995 | [24] 1.01 | [25] 1.01
active: [12] 1.21 [resistant]

CCOC(=O)CNc1ccc(Cl)c(Cl)c1
inactive: [1] 0.949 | [2] 0.969 | [3] 0.977 | [4] 0.974 | [5] 0.967 | [6] 0.986 | [7] 0.958 | locus YGR229C, strain SMI1, active compounds read low 0.998 | [8] 0.746 | [9] 0.978 | locus YJL187C, strain SWE1, active compounds read low 0.973 | [10] 0.974 | [11] 0.927 | [12] 0.971 | [13] 0.97 | [14] 0.876 | [15] 0.975 | [16] 0.973 | [17] 0.974 | [18] 0.946 | locus YMR307W, strain GAS1, active compounds read low 0.986 | [19] 0.962 | [20] 0.931 | [21] 0.971 | [22] 0.995 | [23] 0.87 | [24] 1 | [25] 0.906
